Data taken from PubChem BioAssay (EPA / NIEHS).
Active and inactive are the calls of the source. Rule for the calls: active = hit-call score of the fitted dose curve at least 0.9, where 1 is the maximum; inactive = score below 0.9.

read-out: Pro-epidermal growth factor (Homo sapiens) (UniProt P01133); assay: LTEA_HepaRG_EGF: Life Technologies and Expression Analysis (LTEA) Assay for Epidermal growth factor (EGF) using HepaRG (AID 2283489); settings: mRNA level, 48 h; actives raise or lower the signal
Protocol: LTEA_HepaRG is a cell based, multiplexed-readout assay that uses HepaRG, a human liver cell line, with measurements taken at 48 hours after chemical dosing on a 96-well plate.LTEA_HepaRG_EGF is one of 102 assay component(s) measured in the LTEA HepaRG cell culture assay. It is a marker of Cell proliferation, survival, death.Data from the assay component LTEA_HepaRG_EGF was analyzed into 1 endpoint. This assay endpoint, LTEA_HepaRG_EGF, was analyzed with bidirectional fitting relative to DMSO as the negative control and baseline of activity. Using a type of inducible reporter, measures of mRNA induction for gain or loss-of-signal activity can be used to understand regulation of transcription factor activity. To generalize the intended target to other relatable targets, this assay endpoint is annotated to the growth factor intended target family, where the subfamily is EGF-like domain.
A total of 1060 chemcials from the ToxCast library were tested in eight-point concentration-response experiments. Cell culture and cytotoxicity assays were conducted at Thermo Fisher Scientific's Custom Services facility (Madison, WI). A single lot of human HepaRG cells (Thermo Fisher Scientific, Frederick, MD) was used for the cell culture experiments. 96-well format collagen type I coated plates of human HepaRG cells were prepared using established methods. Briefly, cryopreserved HepaRG cells were thawed, plated at a density of approximately 100,000 cells/well in HepaRG Thaw, Plate, and General Purpose media (HPRG770, Thermo Fisher Scientific), and incubated for 48 hours. 0.5% DMSO was selected as vehicle control to balance the requisite need of DMSO in HepaRG cultures to maintain differentiation (for example, baseline metabolism, proportions of hepatocytes vs. cholangiocytes), while enabling further hepatic receptor pathway activation (for example, PXR and CAR) in response to chemical exposure. 48 hours after plating, the culture medium was replaced with HepaRG Serum-Free Incudtion Media. Cells were exposed to each test chemical in duplicate and maintained in CO2 incubators for another 48 hours. Chemical plates were thawed to room temperature and 200x concentrations of treatment groups were prepared. 8-point conentration-reponse curves were made with the highest exposure at 100 uM, followed by half-log dilutions, all in 0.5% DMSO. Each test plate contained variouse controls, induction positive controls (1mM phenobarbital), cytotoxicity positive controls ([…] aflatoxin B1), vehicle controls (0.5% DMSO), and total lysis controls (0.5% DMSO). Cell morphology images were taken using an Essen IncuCyte FLR automated microscope, with six 96-well plates imaged in about 24 minutes. Images were captured and exported and JPEG files. Spent culture media was transfered to black-well plates for the LDH assay, and remaining media was sorted at -80 C for later use. Cells were treated with RLT buffer and frozen until shipped for gene expression analysis. Total RNA was isolated from the cell suspension in 75 uL of Buffer RLT (Qiagen, Germantown, MD 20874) by Quintiles/Expression Analysis (Durham, NC) using a custom isolation procedure. Total RNA from each plate well was transferred to a preamplification plate. Fluidigm's 96.96 Dynamic ArrayTM (Fluidigm, Amsterdam, the Netherlands) technology was used for gene expression analyses by quantitative reverse transcription polymerase chain reaction (qRT-PCR, performed by Quintiles/Expression Analysis, Durham, NC)89. Standard TaqManTM Assays (Applied Biosystems/ThermoFisher Scientific, Foster City, CA) were used to assess the expression of 93 genes selected based on their selectivity and sensitivity to important hepatic receptors known to be modulated by environmental chemicals; importance in human hepatocyte functionality; and hepatotoxicity. […]

| Structure (SMILES) | outcome | AC50 |
| --- | --- | --- |
| CNC(=O)Oc1cccc2ccccc12 | inactive | – |
| COCC(=O)N(c1c(C)cccc1C)C(C)C(=O)OC (stereo not given) | inactive | – |
| CCCCOCN(C(=O)CCl)c1c(CC)cccc1CC | inactive | – |
| CCOc1nc(F)cc2nc(S(=O)(=O)Nc3c(Cl)cccc3Cl)nn12 | inactive | – |
| CC1(C)C(C(=O)OC(C#N)c2cccc(Oc3ccccc3)c2)C1(C)C (stereo not given) | inactive | – |
| CO/N=C(/C1=NOCCO1)c1ccccc1Oc1ncnc(Oc2ccccc2Cl)c1F | inactive | – |
| CC1(C)CCC(=Cc2ccc(Cl)cc2)C1(O)Cn1cncn1 (stereo not given) | inactive | – |
| O=C(Nc1ccccc1-c1ccc(Cl)cc1)c1cccnc1Cl | inactive | – |
| CCOC(=O)C(C)OC(=O)c1cc(Oc2ccc(C(F)(F)F)cc2Cl)ccc1[N+](=O)[O-] (stereo not given) | inactive | – |
| CC(C)N1C(=O)c2ccccc2NS1(=O)=O | inactive | – |
| N#CN=C1SCCN1Cc1ccc(Cl)nc1 | inactive | – |
| N#Cc1c[nH]cc1-c1cccc2c1OC(F)(F)O2 | inactive | – |
| OC(c1ccc(Cl)cc1)(c1ccc(Cl)cc1)C(Cl)(Cl)Cl | inactive | – |
| CS(=O)(=O)c1ccc(C(=O)C2C(=O)CCCC2=O)c([N+](=O)[O-])c1 | inactive | – |
| Clc1nc(Cl)nc(Nc2ccccc2Cl)n1 | inactive | – |
| COC(=O)c1c(C(F)F)nc(C(F)(F)F)c(C2=NCCS2)c1CC(C)C | inactive | – |
| COc1cc(Cl)c(OC)cc1Cl | inactive | – |
| Nc1c(Cl)c(Cl)nc(C(=O)O)c1Cl | inactive | – |
| CC(C)Oc1cccc(NC(=O)c2ccccc2C(F)(F)F)c1 | inactive | – |
| O=P(O)(O)CCCl | inactive | – |

| Structure (SMILES) | outcome | AC50 |
| --- | --- | --- |
| CCOP(=S)(OCC)Oc1nc(Cl)n(C(C)C)n1 | inactive | – |
| COCC(C)N(C(=O)CCl)c1c(C)csc1C (stereo not given) | – | 50 µM (active) |
| COP(=O)(OC)O/C(C)=C/C(=O)N(C)C | inactive | – |
| N#Cc1c(Cl)cccc1Cl | inactive | – |
| COC(=O)N(C(=O)N1CO[C@@]2(C(=O)OC)Cc3cc(Cl)ccc3C2=N1)c1ccc(OC(F)(F)F)cc1 | inactive | – |
| CC(C)=CC1C(C(=O)OCc2coc(Cc3ccccc3)c2)C1(C)C (stereo not given) | inactive | – |
| CCCC(=NOCC)C1=C(O)CC(CC(C)SCC)CC1=O (stereo not given) | inactive | – |
| Cc1cnc(C2=NC(C)(C(C)C)C(=O)N2)c(C(=O)O)c1 (stereo not given) | inactive | – |
| CCN(CC)c1nc(C)cc(OP(=S)(OC)OC)n1 | inactive | – |
| Cn1c(-c2ccccc2)cc(-c2ccccc2)[n+]1C | – | 81.3 µM (active) |
| CCCCC(O)(Cn1cncn1)c1ccc(Cl)cc1Cl (stereo not given) | inactive | – |
| CC1(C)CON(Cc2ccccc2Cl)C1=O | inactive | – |
| CCSC(=O)N1CCCCCC1 | inactive | – |
| CC(C)Nc1nc(Cl)nc(NC(C)C)n1 | inactive | – |
| CSC(=O)c1c(C(F)F)nc(C(F)(F)F)c(C(=O)SC)c1CC(C)C | inactive | – |
| O=C(O)c1c(Cl)ccc2cc(Cl)cnc12 | inactive | – |
| COP(=S)(OC)SCn1nnc2ccccc2c1=O | inactive | – |
| CC1(C)C(C=C(Cl)Cl)C1C(=O)OC(C#N)c1cccc(Oc2ccccc2)c1 (stereo not given) | inactive | – |
| CS(=O)(=O)c1cc(C(F)(F)F)ccc1C(=O)c1cnoc1C1CC1 | inactive | – |
| CC(C)C1(C)N=C(c2ncccc2C(=O)O)NC1=O (stereo not given) | inactive | – |
